Test [1] concerns Staphylococcus aureus. Description: Antibacterial activity against Staphylococcus aureus MRSA ATCC 43300 (CO-ADD:GP_020); MIC in CAMBH media using NBS plates, by Resazurin F(560/590). The format is functional. Conditions: Concentration 20 uM, ASSAY_TEST Inhibition of Bacterial Growth, detection method Resazurin, Fluorescence (ex560/em590), MEDIA CAMHB, plate type 384well, CORNING #3640, time 18 hr.

Test [2] deals with Acinetobacter baumannii. Description: Antibacterial activity against Acinetobacter baumannii ATCC 19606 (CO-ADD:GN_034); MIC in CAMBH media using NBS plates, by Resazurin F(560/590). Conditions: Concentration 20 uM, ASSAY_TEST Inhibition of Bacterial Growth, detection method Resazurin, Fluorescence (ex560/em590), MEDIA CAMHB, plate type 384well, CORNING #3640, time 18 hr. The format is functional. On the technique in general: Alamar Blue is a resazurin reagent that responds to reducing activity.

Test [3] concerns Escherichia coli. Description: Antibacterial activity against Escherichia coli ATCC 25922 (CO-ADD:GN_001); MIC in CAMBH media using NBS plates, by Resazurin F(560/590). The conditions noted are these: Concentration 20 uM, ASSAY_TEST Inhibition of Bacterial Growth, detection method Resazurin, Fluorescence (ex560/em590), MEDIA CAMHB, plate type 384well, CORNING #3640, time 18 hr. The test is classed as functional.

The test system of test [4] is Klebsiella pneumoniae. Conditions: Concentration 20 uM; ASSAY_TEST Inhibition of Bacterial Growth; detection method Absorption (OD600); MEDIA CAMHB; plate type 384well; NBS; CORNING #3640; time 18 hr.
Test [5] relates to Candida albicans. The conditions noted are these: 20 µM.
Test [6] concerns Cryptococcus neoformans. Conditions: Concentration 20 uM; ASSAY_TEST Inhibition of Fungal Growth; detection method Resazurin; Absorption (OD600-OD570); plate type 384well; NBS; CORNING #3640.

The structures appear in SMILES notation. For part of these data: Potency and affinity values are given separately.

The Inhibition is the change of the read-out against control, counted positive when it falls.

Take `Cc1cc(C)c(C#N)c(Sc2nc(C)c([N+](=O)[O-])c(C)c2C#N)n1`: the Inhibition in test [1] came to 33.8%; in test [2], 4.2%; in test [3] it was 1.58%; in test [4], 21.76%; in test [5] it was 8.27%; in test [6], 2.92%.
As to `O=C1CSC(=S)N1/N=C/c1c[nH]c2ccc(Br)cc12`, the Inhibition in test [1] is -3.88%; in test [2], 11.83%; in test [3], 4.81%; in test [4] it was 26.71%; in test [5], 19.6%; in test [6], -14.16%.
Regarding `Nc1n[nH]c(Nc2ccccc2)n1`, the Inhibition is 19.31% in test [1]; 2.24% in test [2]; 12.19% in test [3]; 2.99% in test [4]; -0.65% in test [5]; -7.66% in test [6].
With `O=C(O)c1cc(Cl)nnc1O`, the Inhibition is 15.87% in test [1]; -4.6% in test [2]; 13.02% in test [3]; -7.82% in test [4]; -1.79% in test [5]; -6.94% in test [6].
As for `O=C(c1ccccc1)C1C(c2ccccc2)C1[N+](=O)[O-]` (centres undefined), the Inhibition was 0.24% in test [1]; 5.31% in test [2]; -7.09% in test [3]; 8.34% in test [4]; 7.18% in test [5]; -2.68% in test [6].
For the compound `CSC1=NC=C(C#N)C2=NC(c3ccc(Cl)cc3)NN12` (centres undefined), the Inhibition is -1.38% in test [1]; 5.14% in test [2]; -2.57% in test [3]; 11.21% in test [4]; 1.44% in test [5]; 39.9% in test [6].
As to `Cc1nnc(-n2cccc2)s1`, the Inhibition in test [1] is 4.2%; in test [2] it was -10.69%; in test [3], 7.04%; in test [4], -0.01%; in test [5], 2.45%; in test [6], -10.77%.
As to `C=C(C)CN1C(=O)C(C)S/C1=N/N=C1/SCC(=O)N1C` (centres undefined), the Inhibition in test [1] was 12.61%; in test [2] it was 8.16%; in test [3], 1.61%; in test [4], 14.62%; in test [5] it was 6.81%; in test [6], -8.83%.
For `O=C(O)c1ccc(O)c(O)c1` [PROTOCATECHUIC ACID], the Inhibition in test [1] is 11.87%; in test [2] it was -8.73%; in test [3] it was 11.18%; in test [4], 17.43%; in test [5], -0.18%; in test [6], -4.26%.
Consider `CSc1nsc(NN)n1`, for which the Inhibition in test [1] was 4.83%; in test [2] it was -22.35%; in test [3], 5.94%; in test [4], 8.53%; in test [5], 8.71%; in test [6], -11.9%.
Turning to `COc1ccc2nc3cc(Cl)ccc3c(C#N)c2c1`, the Inhibition was 10.22% in test [1]; 12.04% in test [2]; 6.91% in test [3]; 7.74% in test [4]; 4.11% in test [5]; -4.51% in test [6].
`O=C1CSC(c2cccs2)N1c1nncs1` (centres undefined): the Inhibition in test [1] is 13.4%; in test [2], -18.82%; in test [3] it was 13.34%; in test [4], 3.03%; in test [5] it was -0.07%; in test [6], -10.32%.
With `CCOC(=O)c1cc[nH]c1CC(=O)NC`, the Inhibition was 7.18% in test [1]; 12.41% in test [2]; -1.94% in test [3]; 10.9% in test [4]; 1.71% in test [5]; -10.3% in test [6].
For the compound `CCC(C)c1c(N)n(S(=O)(=O)c2ccc(C)cc2)oc1=O` (centres undefined), the Inhibition was 12.19% in test [1]; -9.07% in test [2]; 9% in test [3]; 8.85% in test [4]; 1.8% in test [5]; -2.18% in test [6].
`CC(=O)NCCCOc1ccc([N+](=O)[O-])cc1Cl`: the Inhibition in test [1] was 3.67%; in test [2], -1.89%; in test [3], 11.85%; in test [4], 3.56%; in test [5], 0.9%; in test [6], -4.3%.
For `COc1cccc2nc3cc(C)c(C)cc3nc12`, the Inhibition in test [1] was 20.84%; in test [2] it was 3.71%; in test [3], 12.65%; in test [4], 1.37%; in test [5], 1.48%; in test [6], -8.3%.
As for `O=S(=O)(c1ccc2c(c1)CCCN2)N1CCC[C@H]2CCCC[C@@H]21`, the Inhibition in test [1] was 4.63%; in test [2], -20.33%; in test [3], 3.15%; in test [4], 6.75%; in test [5], 8.6%; in test [6] it was -4.42%.
Regarding `c1ccn(CCc2ccncc2)c1`, the Inhibition is 10.09% in test [1]; -4.91% in test [2]; 7.14% in test [3]; 10.92% in test [4]; 2.03% in test [5]; -5.95% in test [6].
As for `Nc1ccc(/N=N/c2ccccc2)c2ccccc12`, the Inhibition is 1.47% in test [1]; -18.91% in test [2]; 11.66% in test [3]; 8.12% in test [4]; 1.76% in test [5]; -16.64% in test [6].

For the origin of these results see ChEMBL document CHEMBL4296182, “CO-ADD screening of NIH NCI Diversity Set V”.
